Results filed as inconclusive are left out. Activity calls are given as the source filed them. Calls come from the whole dose curve.
% is set by controls: 0 for no effect and ±100 for the full control effect.

For this assay, the target named is Acetylcholinesterase (Homo sapiens) (UniProt P22303). In words: Acetylcholinesterase (AChE) small molecule antagonists: colormetric cell-based qHTS assay (AID 1347395). Note: nearly all actives have a fitted effect of over 30% in size. The settings on record: SH-SY5Y cells AChE activity, colorimetric (Ellman); series mostly up to 115 µM; activity, negative = inhibition: at the top concentration. The procedure, abridged: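 SH-SY5Y cells, plated overnight at 37 C, were exposed to compounds for 30 min at 37 C and 5% CO2. Acetylthiocholine plus DTNB was then added, and thiocholine from endogenous AChE was quantified colorimetrically after 90 min at 37 C.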
Chain of Acetylcholinesterase (Homo sapiens) (P22303 whole entry, looked up): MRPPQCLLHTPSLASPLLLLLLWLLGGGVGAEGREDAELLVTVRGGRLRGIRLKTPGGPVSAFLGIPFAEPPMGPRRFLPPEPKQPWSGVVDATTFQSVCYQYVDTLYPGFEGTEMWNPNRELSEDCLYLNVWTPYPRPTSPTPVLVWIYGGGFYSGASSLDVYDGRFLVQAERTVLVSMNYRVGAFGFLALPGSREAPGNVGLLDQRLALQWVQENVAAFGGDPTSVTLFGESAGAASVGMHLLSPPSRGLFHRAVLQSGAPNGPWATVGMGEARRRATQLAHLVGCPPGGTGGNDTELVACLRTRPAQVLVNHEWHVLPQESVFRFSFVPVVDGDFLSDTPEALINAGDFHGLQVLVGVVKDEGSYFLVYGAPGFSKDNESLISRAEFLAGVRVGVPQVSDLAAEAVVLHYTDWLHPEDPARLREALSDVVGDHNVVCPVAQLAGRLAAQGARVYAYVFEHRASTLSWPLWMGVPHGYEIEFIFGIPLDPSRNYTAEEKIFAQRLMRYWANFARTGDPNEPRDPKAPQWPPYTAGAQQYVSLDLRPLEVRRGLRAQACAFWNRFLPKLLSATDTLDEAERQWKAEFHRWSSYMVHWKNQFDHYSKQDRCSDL
Background: In qHTS, concentration-response curves come from the screen itself.
Take `Nc1c[n+](N2CCOCC2)no1`: the “activity, negative = inhibition” value is -5.73% [at 52.9 µM] (inactive).

On to `NC(=O)NC(N)=O`, for which the Potency entry was “inactive”.

For `CC(=O)Oc1cccc2c1C(=O)c1c(OC(C)=O)cc(C(=O)O)cc1C2=O`, the “activity, negative = inhibition” value was 6.09% [at 52.9 µM] (inactive).

As for `Cc1ccc(-c2ccccc2C#N)cc1`, the “activity, negative = inhibition” value is 0.337% [at 52.9 µM] (inactive).

As to `O=C(O)Cc1ccccc1Oc1ccc(Cl)cc1Cl`, the “activity, negative = inhibition” value was 0.969% [at 52.9 µM] (inactive).

For `CCOCCOCCO`, the “activity, negative = inhibition” value is 0.473% (inactive).

Take `Cc1cccc(C(=O)O)c1O`: the “activity, negative = inhibition” value was -3.03% [at 52.9 µM] (inactive).

Turning to `CCCSSCCC`, the “activity, negative = inhibition” value was -0.21% (inactive).

As to `CN1Cc2cc(C(=O)N3CCC(C4CCNCC4)CC3)ccc2NC(CC(=O)O)C1=O` (stereo not drawn), the “activity, negative = inhibition” value was -6.72% [at 52.9 µM] (inactive).

For the molecule `CC(=O)OCc1ccc2c(c1)OCO2`, the Potency result is “inactive”.

Regarding `O=C(Nc1ncc([N+](=O)[O-])s1)c1cccs1`, the “activity, negative = inhibition” value was 10.3% [at 52.9 µM] (inactive).

As for `O=C(O)CN(CCCN(CC(=O)O)CC(=O)O)CC(=O)O`, the activity, negative = inhibition was 0.786% [at 23.6 µM] (inactive).

In the case of `CCO[Si](CCCN)(OCC)OCC`, the Potency entry is “inactive”.

The values are drawn from PubChem BioAssay (Tox21).
